Where “and” joins values, the source holds several entries; their conditions need not be identical. Equal entries are not always repeated. About 79,000 compounds went through this panel and 15% of them were active in at least one assay; those are over-represented in the sample as a whole. More than one record can exist for a structure, and the calls need not agree. Calls of active or inactive are those of the source. Cut-off read from the data, not from the text of the source: active = growth inhibition above about 70%; inactive = the rest. Where a SMILES comes first, the peptide text is derived from it.
How the values were obtained:
[1] = NCI Yeast Anticancer Drug Screen. Data for the rad50 strain (AID 155);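 note: 0% = growth of vehicle-only cultures of the same strain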; settings: S. cerevisiae rad50 strain growth inhibition, stronger effect = higher value
Summary of the method: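 Relative growth inhibition (compound vs vehicle) was measured in yeast with a defined repair-gene alteration.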

[2] = NCI Yeast Anticancer Drug Screen. Data for the mec2-1 strain (AID 157); settings: S. cerevisiae mec2-1 strain, stronger effect = higher value
Summary of the method: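 Yeast mec2-1 mutant treated with compound. Readout: growth inhibition vs vehicle controls.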

[3] = NCI Yeast Anticancer Drug Screen. Data for the sgs1 mgt1 strain (AID 161);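 note: 0% = growth of cultures given vehicle only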; settings: S. cerevisiae sgs1 mgt1 strain, stronger effect = higher value
Summary of the method: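 Test agents were incubated with a DNA-repair-mutant yeast strain. Growth was then read and compared against vehicle-treated controls.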

[4] = NCI Yeast Anticancer Drug Screen. Data for the cln2 rad14 strain (AID 165);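 note: 0% = growth equal to vehicle treated cultures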; settings: S. cerevisiae cln2 rad14 strain, stronger effect = higher value
Summary of the method: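 cln2 rad14 yeast strain; compound exposure; growth inhibition read vs vehicle controls.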

[5] = NCI Yeast Anticancer Drug Screen. Data for the bub3 strain (AID 167); settings: S. cerevisiae bub3 mutant strain, stronger effect = higher value
Summary of the method: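 Screening used yeast with an engineered genetic alteration affecting cell cycle control. Compound-exposed cultures were compared with vehicle cultures, and reduced growth was taken as inhibition.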

[6] = NCI Yeast Anticancer Drug Screen. Data for the mlh1 rad18 strain (AID 175); settings: S. cerevisiae mlh1 rad18 strain growth inhibition, stronger effect = higher value
Summary of the method: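 Yeast w/ defined DNA-repair lesions; compound exposure; growth vs vehicle controls → % inhibition.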

[7] = at 5.0 µM (retest, dose inferred, filed as 0.5)
[8] = at 50.0 µM (retest, dose inferred, filed as 5.0)

Row | Structure (SMILES) | growth inhibition [1, 7] | growth inhibition [1, 8] | growth inhibition ([1]; at 50.0 µM) | growth inhibition [2, 7] | growth inhibition [2, 8] | growth inhibition ([2]; at 50.0 µM) | growth inhibition [3, 7] | growth inhibition [3, 8] | growth inhibition ([3]; at 50.0 µM) | growth inhibition [4, 7] | growth inhibition [4, 8] | growth inhibition ([4]; at 50.0 µM) | growth inhibition [5, 7] | growth inhibition [5, 8] | growth inhibition ([5]; at 50.0 µM) | growth inhibition [6, 7] | growth inhibition [6, 8] | growth inhibition ([6]; at 50.0 µM)
1 | O=C(O)c1ccccc1C(=O)O | -3% (inactive) | 8% (inactive) | -29.7% (inactive) and 15.6% (inactive) | -3% (inactive) | 4% (inactive) | -14.8% (inactive) and 5.1% (inactive) | 0% (inactive) | 7% (inactive) | 4.95% (inactive) and -23.6% (inactive) | 4% (inactive) | 7% (inactive) | 21.1% (inactive) and 54.1% (inactive) | 2% (inactive) | -6% (inactive) | -7.45% (inactive) and -11.4% (inactive) | -2% (inactive) | 7% (inactive) | -5.8% (inactive) and 7% (inactive)
2 | COc1cc2c(c3c1/c(=N/N(C)C)c1ccccc1n3C)C=CC(C)(C)O2 | 23% (inactive) | 85% (active) | 69.3% (inactive) | 24% (inactive) | 85% (active) | 1% (inactive) | 36% (inactive) | 91% (active) | 55.5% (inactive) | -10% (inactive) | 60% (inactive) | -42.3% (inactive) | 38% (inactive) | 96% (active) | -15.7% (inactive) | 38% (inactive) | 93% (active) | 44.8% (inactive)
3 | CCCCCCCCCCCCCCCCCC(=O)OC(Cc1ccccc1)C(=O)O (centres undefined) | 1% (inactive) | -2% (inactive) | 33.9% (inactive) | 1% (inactive) | 2% (inactive) | 18% (inactive) | 1% (inactive) | -15% (inactive) | 15.7% (inactive) | 2% (inactive) | -9% (inactive) | 26.2% (inactive) | 1% (inactive) | 2% (inactive) | 35.7% (inactive) | 0% (inactive) | -1% (inactive) | 32.9% (inactive)
4 | O=S(=O)(O)c1ccc2cc(N=Nc3c(O)ccc4ccccc34)ccc2c1 | 9% (inactive) | 15% (inactive) | 19.9% (inactive) | 2% (inactive) | 12% (inactive) | 5.45% (inactive) | 7% (inactive) | 72% (active) | 75.3% (active) | -7% (inactive) | 0% (inactive) | 33.4% (inactive) | -2% (inactive) | -21% (inactive) | 3.5% (inactive) | 2% (inactive) | 10% (inactive) | 34.9% (inactive)
5 | CCCCCCCCCCCCCCCC[N+](C)(C)c1nc(Cl)nc(Cl)n1 | 99% (active) | 99% (active) | 99.3% (active) | 100% (active) | 100% (active) | 98.1% (active) | 100% (active) | 100% (active) | 99.2% (active) | 98% (active) | 99% (active) | 95.5% (active) | 99% (active) | 99% (active) | 99.3% (active) | 99% (active) | 99% (active) | 95.8% (active)
6 | O=[N+]([O-])c1ccc(N/N=C(/C=N/Nc2ccc([N+](=O)[O-])cc2)C(O)C(O)C(O)CO)cc1 (centres undefined) | 44% (inactive) and 67% (inactive) | 97% (active) and 96% (active) | 97.7% (active) and 97.2% (active) | 48% (inactive) and 55% (inactive) | 99% (active) and 98% (active) | 97.8% (active) and 97.7% (active) | 44% (inactive) and 79% (active) | 98% (active) | 97.7% (active) and 97% (active) | 10% (inactive) and 27% (inactive) | 94% (active) and 96% (active) | 98% (active) and 97.8% (active) | 73% (active) and 90% (active) | 98% (active) | 98.2% (active) and 98.9% (active) | 70% (active) and 77% (active) | 98% (active) | 98.2% (active) and 97.6% (active)
7 | COc1ccc(/C=C2\CCCC(CN(C)C)C2=O)cc1 (centres undefined) | -1% (inactive) | 8% (inactive) | 65.4% (inactive) | -20% (inactive) | 13% (inactive) | 78.8% (active) | -31% (inactive) | -3% (inactive) | 86.2% (active) | -32% (inactive) | 9% (inactive) | 57.4% (inactive) | -48% (inactive) | 23% (inactive) | 81.8% (active) | -22% (inactive) | 5% (inactive) | 84.7% (active)
8 | CN(C)Cc1cc(CN(C)C)c(O)c(CN(C)C)c1 | 8% (inactive) | 19% (inactive) | -34.9% (inactive) and 40.3% (inactive) | 2% (inactive) | 2% (inactive) | -58.3% (inactive) and 59.9% (inactive) | 4% (inactive) | 11% (inactive) | 0.25% (inactive) and 2.75% (inactive) | -3% (inactive) | -8% (inactive) | -24.1% (inactive) and -31.1% (inactive) | 14% (inactive) | 39% (inactive) | -43.5% (inactive) and 65.3% (inactive) | -6% (inactive) | -9% (inactive) | -22.2% (inactive) and 48.1% (inactive)
9 | Cc1nnc(S(=O)(=O)c2ccc(N=Nc3c(N)nc(N)nc3N)cc2)s1 | 6% (inactive) | 20% (inactive) | -5.45% (inactive) | 8% (inactive) | -5% (inactive) | -13.2% (inactive) | -8% (inactive) | -9% (inactive) | -9.15% (inactive) | 9% (inactive) | 4% (inactive) | 68.4% (inactive) | -1% (inactive) | 7% (inactive) | -23.5% (inactive) | 11% (inactive) | 7% (inactive) | 6.4% (inactive)
10 | CC(C)C(NC(=O)C(N)CCC(=O)O)C(=O)O (stereo not drawn) (H-Glu-Val-OH; configuration not given here) | -3% (inactive) | 2% (inactive) | 15.7% (inactive) | -1% (inactive) | 5% (inactive) | 2.15% (inactive) | 0% (inactive) | 1% (inactive) | -9.35% (inactive) | 5% (inactive) | 7% (inactive) | 45% (inactive) | -1% (inactive) | 0% (inactive) | -8.25% (inactive) | -3% (inactive) | 4% (inactive) | 9.95% (inactive)
11 | O=C1C(Cl)=C(Cl)C(Cl)(Cl)C(Cl)=C1Cl | 24% (inactive) and 61% (inactive) | 99% (active) | 60.4% (inactive) and 64.4% (inactive) | 24% (inactive) and 42% (inactive) | 100% (active) | 99.2% (active) and 52.9% (inactive) | 18% (inactive) and 69% (inactive) | 99% (active) | 97.7% (active) and 66.2% (inactive) | 19% (inactive) and 13% (inactive) | 99% (active) and 98% (active) | 98.7% (active) and -4.55% (inactive) | 22% (inactive) and 19% (inactive) | 99% (active) and 100% (active) | 98.8% (active) and 55.9% (inactive) | 37% (inactive) and 50% (inactive) | 99% (active) | 98.1% (active) and 70.8% (active)
12 | O=C(Nc1cccc2c(OC(=O)C(Cl)Cl)c(N=Nc3ccc(S(=O)(=O)Nc4nccs4)cc3)cc(N=Nc3ccc(S(=O)(=O)Nc4nccs4)cc3)c12)C(Cl)Cl (tested in a mixture with another compound) | 93% (active) and 21% (inactive) | 6% (inactive) and 87% (active) | 71.8% (active) and 25.1% (inactive) | 95% (active) and 10% (inactive) | 39% (inactive) and 90% (active) | 62% (inactive) and 38.1% (inactive) | 94% (active) and 19% (inactive) | 29% (inactive) and 88% (active) | 67.2% (inactive) and 18.3% (inactive) | 93% (active) and 29% (inactive) | 34% (inactive) and 88% (active) | 56.5% (inactive) and 31.9% (inactive) | 90% (active) and 22% (inactive) | 41% (inactive) and 88% (active) | 50.2% (inactive) and 47.1% (inactive) | 85% (active) and 35% (inactive) | -14% (inactive) and 83% (active) | 81.3% (active) and 39.8% (inactive)
13 | Nc1cc2ccc(O)cc2c2ccccc12 | 0% (inactive) | 81% (active) | 94.8% (active) | 4% (inactive) | 51% (inactive) | 86.2% (active) | -1% (inactive) | 54% (inactive) | 91% (active) | 1% (inactive) | 34% (inactive) | 67.5% (inactive) | 2% (inactive) | 89% (active) | 93.4% (active) | -1% (inactive) | 82% (active) | 94.7% (active)

From PubChem BioAssay (NCI)
